Source: PubChem BioAssay (NCI)
Several values for one entry are separate records, joined by “and”; a condition that tells them apart may be missing. Equal values may be shown once. Compounds without any hit were thinned out: in the full panel of roughly 79,000, 15% have a hit. More than one record can exist for a structure, and the calls need not agree. Activity calls are given as the source filed them. Cut-off read from the data, not from the text of the source: active = growth inhibition above about 70%; inactive = the rest.

What was measured:
[1] = NCI Yeast Anticancer Drug Screen. Data for the rad52 strain (AID 147);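 note: 0% = growth of vehicle-treated control cultures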; details: S. cerevisiae rad52 mutant growth inhibition, stronger effect = higher value
Method in brief: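 Here a repair-compromised yeast strain receives each compound; its growth is then quantified and normalised to vehicle-only controls.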

[2] = NCI Yeast Anticancer Drug Screen. Data for the wt1 strain (AID 149);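 note: 0% = growth of vehicle-treated wt1 cultures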; details: S. cerevisiae wt1 strain (SPY 50644) growth inhibition, stronger effect = higher value
Method in brief: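 Using yeast strain wt1, compound-induced growth inhibition was determined against vehicle-treated cultures.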

[3] = NCI Yeast Anticancer Drug Screen. Data for the rad50EPP+ strain (AID 151);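 note: 0% = growth of vehicle-treated control cultures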; details: S. cerevisiae rad50 mutant strain, stronger effect = higher value
Method in brief: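 Read-out is yeast growth inhibition relative to vehicle; cells used were the rad50EPP+ strain.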

[4] = NCI Yeast Anticancer Drug Screen. Data for the mgt1 strain (AID 153); details: S. cerevisiae mgt1 mutant growth inhibition, stronger effect = higher value
Method in brief: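 Measured: inhibition of mgt1 yeast growth by compound, normalized to vehicle-treated cultures.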

[5] = NCI Yeast Anticancer Drug Screen. Data for the rad50 strain (AID 155);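 note: 0% = growth of vehicle-only cultures of the same strain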; details: S. cerevisiae rad50 strain growth inhibition, stronger effect = higher value
Method in brief: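 Relative growth inhibition (compound vs vehicle) was measured in yeast with a defined repair-gene alteration.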

[6] = NCI Yeast Anticancer Drug Screen. Data for the mec2-1 strain (AID 157); details: S. cerevisiae mec2-1 strain, stronger effect = higher value
Method in brief: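 Using mec2-1 yeast: add compound, measure growth, express inhibition versus vehicle-treated cultures.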

[7] = NCI Yeast Anticancer Drug Screen. Data for the rad14 strain (AID 159);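 note: 0% = growth of vehicle-treated control cultures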; details: S. cerevisiae rad14 strain growth inhibition, stronger effect = higher value
Method in brief: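 Screen for anticancer potential: a yeast strain altered in DNA damage repair is grown with compound, and reduced growth is quantified against vehicle controls.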

[8] = NCI Yeast Anticancer Drug Screen. Data for the sgs1 mgt1 strain (AID 161);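 note: 0% = growth of cultures given vehicle only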; details: S. cerevisiae sgs1 mgt1 strain, stronger effect = higher value
Method in brief: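 Growth of a repair-deficient yeast mutant was monitored after compound treatment and expressed as inhibition relative to vehicle-treated cultures.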

[9] = NCI Yeast Anticancer Drug Screen. Data for the CLN2oe strain (AID 163);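 note: 0% = growth of vehicle-only control cultures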; details: S. cerevisiae CLN2oe strain, stronger effect = higher value
Method in brief: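 Whole-cell yeast growth assay. A strain engineered for altered cell-cycle control received compound, and inhibition relative to vehicle-treated cultures was recorded.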

[10] = NCI Yeast Anticancer Drug Screen. Data for the cln2 rad14 strain (AID 165);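 note: 0% = growth equal to vehicle treated cultures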; details: S. cerevisiae cln2 rad14 strain, stronger effect = higher value
Method in brief: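 Yeast strain cln2 rad14, bearing defects in cell cycle control and DNA repair, serves as the test system; values reflect growth inhibition compared with vehicle.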

[11] = NCI Yeast Anticancer Drug Screen. Data for the bub3 strain (AID 167); details: S. cerevisiae bub3 mutant strain, stronger effect = higher value
Method in brief: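 Screening used yeast with an engineered genetic alteration affecting cell cycle control. Compound-exposed cultures were compared with vehicle cultures, and reduced growth was taken as inhibition.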

[12] = NCI Yeast Anticancer Drug Screen. Data for the wt2 strain (AID 169);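 note: 0% = growth of vehicle-treated yeast cultures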; details: S. cerevisiae wt2 strain growth inhibition, stronger effect = higher value
Method in brief: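 Treated yeast vs. vehicle-treated yeast: growth inhibition determined.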

[13] = NCI Yeast Anticancer Drug Screen. Data for the mlh1 strain (AID 171);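 note: 0% = growth of vehicle-treated control cultures of the same strain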; details: S. cerevisiae mlh1 strain growth inhibition, stronger effect = higher value
Method in brief: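 A yeast strain with a defined genetic lesion serves as the test organism. Cultures receive compound or vehicle, and growth is measured.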

[14] = NCI Yeast Anticancer Drug Screen. Data for the sgs1 strain (AID 173);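 note: 0% = growth of vehicle-only control cultures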; details: S. cerevisiae sgs1 mutant, stronger effect = higher value
Method in brief: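 A genetically defined yeast mutant is incubated with the test compound, and its growth is compared to that of the same strain given vehicle.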

[15] = NCI Yeast Anticancer Drug Screen. Data for the mlh1 rad18 strain (AID 175); details: S. cerevisiae mlh1 rad18 strain growth inhibition, stronger effect = higher value
Method in brief: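 Steps: expose repair-defective yeast to compound; measure growth; express inhibition against vehicle-treated controls.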

[16] = NCI Yeast Anticancer Drug Screen. Data for the rad18 strain (AID 177); details: S. cerevisiae rad18 mutant growth inhibition, stronger effect = higher value
Method in brief: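 Measured value is growth inhibition of a yeast strain bearing a DNA repair alteration, referenced to vehicle-treated cells.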

[17] = at 5.0 µM (retest, dose inferred, filed as 0.5)
[18] = at 50.0 µM (retest, dose inferred, filed as 5.0)

Measured: growth inhibition

CN(C)CCOC1(Cc2ccc(F)cc2)CCC(C(C)(C)C)CC1 (stereo unspecified)
18.8% (inactive) and 99.2% (active): [6]; at 50.0 µM
46.3% (inactive) and 99.2% (active): [11]; at 50.0 µM
38.3% (inactive) and 99.1% (active): [5]; at 50.0 µM
inactive: [1]; at 1.2 µM 8% | [1]; at 3.7 µM 5% | [1]; at 11.0 µM -4% | [1]; at 33.0 µM 7% | [2]; at 1.2 µM 10% | [2]; at 3.7 µM 6% | [2]; at 11.0 µM -11% | [2]; at 33.0 µM -5% | [3]; at 1.2 µM -1% | [3]; at 3.7 µM -13% | [3]; at 11.0 µM -27% | [3]; at 33.0 µM -61% | [3]; at 100.0 µM 68% | [4]; at 1.2 µM 18% | [4]; at 3.7 µM 8% | [4]; at 11.0 µM 20% | [4]; at 33.0 µM 53% | [5]; at 1.2 µM -10% | [5]; at 3.7 µM 6% | [5]; [17] 4% and -18% | [5]; at 11.0 µM 14% | [5]; at 33.0 µM 53% | [6]; at 1.2 µM -12% | [6]; at 3.7 µM -10% | [6]; [17] -12% and -13% | [6]; at 11.0 µM -8% | [6]; at 33.0 µM 19% | [7]; at 1.2 µM 6% | [7]; at 3.7 µM 7% | [7]; at 11.0 µM 10% | [7]; at 33.0 µM 66% | [8]; [17] -1% and -5% | [9]; at 1.2 µM -5% | [9]; at 3.7 µM -5% | [9]; at 11.0 µM -5% | [9]; at 33.0 µM -2% | [10]; [17] 17% and -22% | [10]; [18] 34% and 51% | [11]; at 1.2 µM -4% | [11]; at 3.7 µM -4% | [11]; [17] 10% and -19% | [11]; at 11.0 µM -1% | [11]; at 33.0 µM 7% | [12]; at 1.2 µM 1% | [12]; at 3.7 µM -1% | [12]; at 11.0 µM -1% | [12]; at 33.0 µM 16% | [13]; at 1.2 µM 2% | [13]; at 3.7 µM 7% | [13]; at 11.0 µM 11% | [13]; at 33.0 µM 58% | [14]; at 1.2 µM 32% | [14]; at 3.7 µM 16% | [14]; at 11.0 µM 18% | [14]; at 33.0 µM 56% | [15]; [17] 7% and -11% | [16]; at 1.2 µM -9% | [16]; at 3.7 µM -23% | [16]; at 11.0 µM -2% | [16]; at 33.0 µM 18%
-1% (inactive) and 92% (active): [6]; [18]
15.3% (inactive) and 99.3% (active): [10]; at 50.0 µM
active: [1]; at 100.0 µM 98% | [2]; at 100.0 µM 95% | [4]; at 100.0 µM 98% | [5]; at 100.0 µM 97% | [6]; at 100.0 µM 98% | [7]; at 100.0 µM 98% | [8]; [18] 75% and 83% | [8]; at 50.0 µM 92.8% and 99.1% | [9]; at 100.0 µM 98% | [11]; at 100.0 µM 98% | [12]; at 100.0 µM 99% | [13]; at 100.0 µM 98% | [14]; at 100.0 µM 99% | [15]; [18] 94% and 99% | [15]; at 50.0 µM 97.8% and 99.3% | [16]; at 100.0 µM 98%
65% (inactive) and 92% (active): [5]; [18]
56% (inactive) and 99% (active): [11]; [18]

Oc1ccc(O)c(Cc2ccccc2)c1
active: [1]; at 11.0 µM 89% | [1]; at 33.0 µM 97% | [1]; at 100.0 µM 99% | [2]; at 100.0 µM 93% | [3]; at 3.7 µM 88% | [3]; at 11.0 µM 95% | [3]; at 33.0 µM 98% | [3]; at 100.0 µM 99% | [4]; at 33.0 µM 78% | [4]; at 100.0 µM 99% | [5]; at 3.7 µM 87% | [5]; [17] 77% | [5]; at 11.0 µM 97% | [5]; at 33.0 µM 99% | [5]; [18] 97% | [5]; at 50.0 µM 79.3% | [5]; at 100.0 µM 99% | [6]; at 11.0 µM 75% | [6]; at 33.0 µM 100% | [6]; at 50.0 µM 84.3% | [6]; at 100.0 µM 100% | [7]; at 11.0 µM 73% | [7]; at 33.0 µM 98% | [7]; at 100.0 µM 99% | [8]; at 50.0 µM 92.5% | [9]; at 33.0 µM 72% | [9]; at 100.0 µM 98% | [10]; at 50.0 µM 97.4% | [11]; at 33.0 µM 97% | [11]; [18] 88% | [11]; at 50.0 µM 98.3% | [11]; at 100.0 µM 99% | [12]; at 100.0 µM 87% | [13]; at 33.0 µM 89% | [13]; at 100.0 µM 98% | [14]; at 11.0 µM 94% | [14]; at 33.0 µM 99% | [14]; at 100.0 µM 99% | [15]; [18] 95% | [15]; at 50.0 µM 98% | [16]; at 11.0 µM 87% | [16]; at 33.0 µM 97% | [16]; at 100.0 µM 99%
inactive: [1]; at 1.2 µM 21% | [1]; at 3.7 µM 48% | [2]; at 1.2 µM 6% | [2]; at 3.7 µM 14% | [2]; at 11.0 µM 29% | [2]; at 33.0 µM 50% | [3]; at 1.2 µM 56% | [4]; at 1.2 µM 4% | [4]; at 3.7 µM 13% | [4]; at 11.0 µM 37% | [5]; at 1.2 µM 37% | [6]; at 1.2 µM 6% | [6]; at 3.7 µM 30% | [6]; [17] -9% | [6]; [18] 68% | [7]; at 1.2 µM 17% | [7]; at 3.7 µM 34% | [8]; [17] -20% | [8]; [18] 68% | [9]; at 1.2 µM 3% | [9]; at 3.7 µM 28% | [9]; at 11.0 µM 40% | [10]; [17] -25% | [10]; [18] 47% | [11]; at 1.2 µM 8% | [11]; at 3.7 µM 25% | [11]; [17] -26% | [11]; at 11.0 µM 63% | [12]; at 1.2 µM -2% | [12]; at 3.7 µM 1% | [12]; at 11.0 µM 23% | [12]; at 33.0 µM 58% | [13]; at 1.2 µM 9% | [13]; at 3.7 µM 22% | [13]; at 11.0 µM 47% | [14]; at 1.2 µM 16% | [14]; at 3.7 µM 45% | [15]; [17] 36% | [16]; at 1.2 µM 27% | [16]; at 3.7 µM 52%
